Measured values: PubChem BioAssay (Tox21)
Inconclusive results are not listed. Active and inactive are the calls of the source. Unless noted, the call rests on the fitted dose curve; in most records, active means well fitted curve in the direction sought with a large enough effect in the repeat runs; inconclusive means weak or mixed curves; inactive means no such curve, though single readings can be large; an effect the other way counts as inactive or inconclusive.

Key:
[1] = qHTS assay to identify aromatase inhibitors - cell viability counter screen (AID 743084);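 further: cells stimulated with testosterone during compound exposure; nearly all actives have a fitted effect of over 55% in size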; further: potency means the concentration at half of the fitted maximal effect
[2] = target: Aryl hydrocarbon receptor (Homo sapiens) (UniProt P35869); assay: qHTS assay to identify small molecule that activate the aryl hydrocarbon receptor (AhR) signaling pathway (AID 743085); further: nearly all actives have a fitted effect of over 15% in size; further: potency means the concentration at half of the fitted maximal effect;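 on activation: HG2L7.5c1 human HepG2 liver cells with stably integrated DRE-driven firefly reporter; series mostly up to about 70 µM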
How it was run: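 HepG2 cells (HG2L7.5c1) stably carrying a firefly luciferase reporter driven by 20 dioxin responsive elements were exposed to compound for 24 h at 37C after a 5 h settling period; luminescence rise (ONE-Glo) indicated activation.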

[3] = qHTS assay to identify small molecule that activate the aryl hydrocarbon receptor (AhR) signaling pathway - cell viability counter screen (AID 743086); further: nearly all actives have a fitted effect of over 45% in size; further: potency means the concentration at half of the fitted maximal effect
How it was run: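 Cytotoxicity counter screen: CellTiter-Fluor signal (30 min, 37 C) in 4000 HepG2 cells/well carrying the DRE-luciferase reporter, following 24 h compound exposure at 37 C.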

[4] = target: Peroxisome proliferator-activated receptor gamma (Homo sapiens) (UniProt P37231); assay: qHTS assay to identify small molecule agonists of the peroxisome proliferator-activated receptor gamma (PPARg) signaling pathway (AID 743094; active means well fitted activation curve with a large enough effect in the signal ratio in the repeat runs, not every such curve was filed as active; the % refers to the signal ratio; further: potency means the concentration at half of the fitted maximal effect)
How it was run: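 Beta-lactamase FRET fluorescence was the read-out after a 1 h room-temperature substrate step, following 17 h compound treatment at 37C of HEK293H cells expressing a UAS-driven bla reporter responsive to PPARg.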

[5] = qHTS assay to identify small molecule antagonists of the peroxisome proliferator-activated receptor gamma (PPARg) signaling pathway - cell viability counter screen (AID 743194); further: nearly all actives have a fitted effect of over 55% in size
How it was run: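 Viability was measured as CellTiter-Glo luminescence in GeneBLAzer PPARg UAS-bla HEK293H cells. These cells had been exposed 17 h at 37 C to compounds together with rosiglitazone at 50 nM final, with the beta-lactamase readout taken in the same wells.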

[6] = qHTS assay for small molecule agonists of the antioxidant response element (ARE) signaling pathway (AID 743202; active means well fitted activation curve with a large enough effect in the signal ratio in the repeat runs, not every such curve was filed as active; the % refers to the signal ratio; further: potency means the concentration at half of the fitted maximal effect)
How it was run: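 Quantitative high-throughput format in HepG2 cells bearing an integrated ARE-beta-lactamase reporter. Compound exposure lasted 16 h at 37 C, and fluorescence was read 2 h after adding LiveBLAzer B/G substrate at room temperature.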

[7] = qHTS assay for small molecule agonists of the antioxidant response element (ARE) signaling pathway - cell viability counter screen (AID 743203; calls by dose curve; further: nearly all actives have a fitted effect of over 55% in size)
How it was run: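 HepG2 cells carrying ARE-driven beta-lactamase; 2,000 cells/well; 5 hrs plating; compound pinned from DMSO; 16 hrs 37C/5% CO2; CellTiter-Glo added; 30 min RT; luminescence.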

[8] = qHTS assay for small molecule activators of the heat shock response signaling pathway - cell viability counter screen (AID 743209); further: nearly all actives have a fitted effect of over 50% in size; further: potency means the concentration at half of the fitted maximal effect
How it was run: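 Luminescence from CellTiter-Glo, added after the beta-lactamase FRET read, gave the viability signal. Cells were HSE-bla HeLa treated with DMSO-dissolved compounds for 5 h at 37 C following overnight plating.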

[9] = qHTS assay to identify small molecule antagonists of the peroxisome proliferator-activated receptor delta (PPARd) signaling pathway - cell viability counter screen (AID 743213); further: nearly all actives have a fitted effect of over 50% in size; further: potency means the concentration at half of the fitted maximal effect
How it was run: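 PPARd-bla HEK293H cells (3000/well) got compound plus 300 nM L165041 agonist for 17 h at 37 C. Viability in the same wells came from CellTiter-Glo luminescence after 30 min at room temperature.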

[10] = target: Peroxisome proliferator-activated receptor delta (Homo sapiens) (UniProt Q03181); assay: qHTS assay to identify small molecule antagonists of the peroxisome proliferator-activated receptor delta (PPARd) signaling pathway (AID 743215; active means well fitted inhibition curve with a large enough effect in the signal ratio in the repeat runs, not every such curve was filed as active; the % refers to the signal ratio;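 further: cells stimulated with agonist L165041 at 300 nM final during compound exposure; series mostly up to about 62 µM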)
How it was run: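 Read-out is beta-lactamase FRET fluorescence, measured 2 h after substrate addition at room temperature. Beforehand, UAS-bla HEK293H cells carrying the PPARd reporter were exposed to compounds with L165041 at 300 nM final for 17 h at 37 C.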

[11] = qHTS assay to identify small molecule agonists of the farnesoid-X-receptor (FXR) signaling pathway - cell viability counter screen (AID 743218); further: nearly all actives have a fitted effect of over 45% in size; further: potency means the concentration at half of the fitted maximal effect
How it was run: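 HEK 293T FXR-bla cells; 5 h pre-incubation, 16 h compound exposure at 37 C; LiveBLAzer substrate 2 h RT, then CellTiter-Glo 30 min RT, luminescence.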

[12] = target: Vitamin D3 receptor (Homo sapiens) (UniProt P11473); assay: qHTS assay to identify small molecule antagonists of the vitamin D receptor (VDR) signaling pathway (AID 743223; active means well fitted inhibition curve with a large enough effect in the signal ratio in the repeat runs, not every such curve was filed as active; the % refers to the signal ratio)
How it was run: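 VDR-bla cells were plated, incubated 4 h at 37C, then given compound and 1alpha,25-dihydroxyvitamin D3 (3 nM final). After 16 h at 37C, LiveBLAzer B/G FRET substrate was added for 2 h at room temperature and fluorescence read.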

[13] = qHTS assay for small molecule activators of the heat shock response signaling pathway (AID 743210; active means well fitted activation curve with a large enough effect in the signal ratio in the repeat runs, with a control signal flat, not every such curve was filed as active; the % refers to the signal ratio; further: potency means the concentration at half of the fitted maximal effect;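 on activation: HeLa cells with beta-lactamase reporter driven by heat shock elements; series mostly up to about 63 µM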)
How it was run: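 HeLa HSE-bla cells, overnight plating; cpd in DMSO 5 h, 37 C; LiveBLAzer B/G FRET substrate 2.5 h RT; fluorescence intensity read.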

[14] = qHTS assay to identify small molecule agonists of the peroxisome proliferator-activated receptor delta (PPARd) signaling pathway - cell viability counter screen (AID 743211); further: nearly all actives have a fitted effect of over 55% in size; further: potency means the concentration at half of the fitted maximal effect
How it was run: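 PPARd-bla HEK293H cells (UAS-beta-lactamase reporter) were treated with compounds for 17 h at 37 C. Viability was then read in the same wells by CellTiter-Glo luminescence after 30 min at room temperature.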

[15] = target: Peroxisome proliferator-activated receptor delta (Homo sapiens) (UniProt Q03181); assay: qHTS assay to identify small molecule agonists of the peroxisome proliferator-activated receptor delta (PPARd) signaling pathway (AID 743212; calls by dose curve)
How it was run: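 HEK293H PPARd-bla cells; 5 h preincubation 37 C/5% CO2; compound (DMSO) 37 C; LiveBLAzer B/G FRET substrate 2 h RT; fluorescence intensity.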

[16] = qHTS assay to identify small molecule antagonists of the farnesoid-X-receptor (FXR) signaling pathway - cell viability counter screen (AID 743221; active means well fitted cell-killing curve with a large enough effect in the repeat runs, not every such curve was filed as active; further: nearly all actives have a fitted effect of over 50% in size; further: potency means the concentration at half of the fitted maximal effect)
How it was run: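 FXR-UAS-bla HEK 293T cells were treated with test compounds plus chenodeoxycholic acid (50 uM final) for 16 h at 37 C. Cell viability in the same wells was then read as CellTiter-Glo luminescence after 30 min at room temperature.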

[17] = target: Vitamin D3 receptor (Homo sapiens) (UniProt P11473); assay: qHTS assay to identify small molecule agonists of the vitamin D receptor (VDR) signaling pathway (AID 743222; calls by dose curve)
How it was run: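 VDR-bla cells, 2,000/well; 4 h preincubation 37C; cpd (DMSO) 16 h; LiveBLAzer B/G substrate 2 h RT; fluorescence intensity read.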

[18] = target: Bile acid receptor (Homo sapiens) (UniProt Q96RI1); assay: qHTS assay to identify small molecule antagonists of the farnesoid-X-receptor (FXR) signaling pathway (AID 743217; active means well fitted inhibition curve with a large enough effect in the signal ratio in the repeat runs, not every such curve was filed as active; the % refers to the signal ratio)
How it was run: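 HEK 293T FXR-UAS-bla, 5000 cells/well; compound + CDCA 50 uM final; 16 h, 37 °C; B/G FRET substrate 2 h RT; fluorescence.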

[19] = target: Bile acid receptor (Homo sapiens) (UniProt Q96RI1); assay: qHTS assay to identify small molecule agonists of the farnesoid-X-receptor (FXR) signaling pathway (AID 743220; active means well fitted activation curve with a large enough effect in the signal ratio in the repeat runs, not every such curve was filed as active; the % refers to the signal ratio)
How it was run: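 Beta-lactamase reporter under UAS control in GeneBLAzer FXR HEK 293T cells (5000/well) measured with LiveBLAzer FRET substrate after 2 h at room temperature. Compound exposure lasted 16 h at 37C.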

[20] = target: Peroxisome proliferator-activated receptor gamma (Homo sapiens) (UniProt P37231); assay: qHTS assay to identify small molecule antagonists of the peroxisome proliferator-activated receptor gamma (PPARg) signaling pathway (AID 743191; calls by dose curve; further: series mostly up to about 63 µM; nearly all actives have a fitted effect of over 30% in size)
How it was run: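 Beta-lactamase reporter under UAS control in HEK293H PPARg-bla cells; compound treatment 17 h at 37C. Read-out: fluorescence intensity after 1 h room-temperature incubation with LiveBLAzer B/G FRET substrate.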

Measured: Potency

Chain of Vitamin D3 receptor (Homo sapiens) (P11473 whole entry, looked up): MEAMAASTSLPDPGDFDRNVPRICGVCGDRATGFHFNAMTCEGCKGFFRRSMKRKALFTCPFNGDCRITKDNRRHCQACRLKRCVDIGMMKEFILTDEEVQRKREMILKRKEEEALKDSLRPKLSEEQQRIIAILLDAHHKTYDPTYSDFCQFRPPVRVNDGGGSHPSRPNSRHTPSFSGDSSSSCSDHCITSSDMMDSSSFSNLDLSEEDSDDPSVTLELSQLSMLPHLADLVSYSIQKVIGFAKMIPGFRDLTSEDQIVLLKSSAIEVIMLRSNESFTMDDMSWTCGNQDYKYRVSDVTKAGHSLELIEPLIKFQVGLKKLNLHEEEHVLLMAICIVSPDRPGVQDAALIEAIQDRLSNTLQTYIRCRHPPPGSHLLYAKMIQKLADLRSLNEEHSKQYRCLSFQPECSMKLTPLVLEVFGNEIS
Chain of Peroxisome proliferator-activated receptor delta (Homo sapiens) (Q03181 whole entry, looked up): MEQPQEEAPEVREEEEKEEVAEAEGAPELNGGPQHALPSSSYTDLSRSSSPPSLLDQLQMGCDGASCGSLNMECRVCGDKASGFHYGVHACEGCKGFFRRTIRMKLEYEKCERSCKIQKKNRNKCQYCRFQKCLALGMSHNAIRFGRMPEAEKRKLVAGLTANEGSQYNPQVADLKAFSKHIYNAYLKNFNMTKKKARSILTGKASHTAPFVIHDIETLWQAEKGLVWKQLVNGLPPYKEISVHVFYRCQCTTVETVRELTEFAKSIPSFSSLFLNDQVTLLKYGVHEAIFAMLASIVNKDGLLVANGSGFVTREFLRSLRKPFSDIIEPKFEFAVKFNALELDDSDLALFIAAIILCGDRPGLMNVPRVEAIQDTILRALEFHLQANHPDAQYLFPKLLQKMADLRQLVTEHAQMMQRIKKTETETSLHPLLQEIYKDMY
Chain of Bile acid receptor (Homo sapiens) (Q96RI1 whole entry, looked up): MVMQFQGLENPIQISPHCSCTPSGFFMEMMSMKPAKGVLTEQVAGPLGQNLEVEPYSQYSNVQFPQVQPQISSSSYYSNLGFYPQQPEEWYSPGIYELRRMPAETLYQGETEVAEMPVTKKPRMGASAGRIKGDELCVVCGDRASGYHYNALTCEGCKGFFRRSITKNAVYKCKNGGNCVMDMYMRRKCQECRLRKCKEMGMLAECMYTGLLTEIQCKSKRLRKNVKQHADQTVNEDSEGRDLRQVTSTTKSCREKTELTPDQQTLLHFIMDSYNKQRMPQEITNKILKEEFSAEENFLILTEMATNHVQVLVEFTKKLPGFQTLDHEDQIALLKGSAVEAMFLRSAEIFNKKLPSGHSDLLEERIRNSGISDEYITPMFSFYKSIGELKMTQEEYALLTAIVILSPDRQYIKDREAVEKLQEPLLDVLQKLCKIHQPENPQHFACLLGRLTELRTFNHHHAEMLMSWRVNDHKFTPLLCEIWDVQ
Chain of Aryl hydrocarbon receptor (Homo sapiens) (P35869 whole entry, looked up): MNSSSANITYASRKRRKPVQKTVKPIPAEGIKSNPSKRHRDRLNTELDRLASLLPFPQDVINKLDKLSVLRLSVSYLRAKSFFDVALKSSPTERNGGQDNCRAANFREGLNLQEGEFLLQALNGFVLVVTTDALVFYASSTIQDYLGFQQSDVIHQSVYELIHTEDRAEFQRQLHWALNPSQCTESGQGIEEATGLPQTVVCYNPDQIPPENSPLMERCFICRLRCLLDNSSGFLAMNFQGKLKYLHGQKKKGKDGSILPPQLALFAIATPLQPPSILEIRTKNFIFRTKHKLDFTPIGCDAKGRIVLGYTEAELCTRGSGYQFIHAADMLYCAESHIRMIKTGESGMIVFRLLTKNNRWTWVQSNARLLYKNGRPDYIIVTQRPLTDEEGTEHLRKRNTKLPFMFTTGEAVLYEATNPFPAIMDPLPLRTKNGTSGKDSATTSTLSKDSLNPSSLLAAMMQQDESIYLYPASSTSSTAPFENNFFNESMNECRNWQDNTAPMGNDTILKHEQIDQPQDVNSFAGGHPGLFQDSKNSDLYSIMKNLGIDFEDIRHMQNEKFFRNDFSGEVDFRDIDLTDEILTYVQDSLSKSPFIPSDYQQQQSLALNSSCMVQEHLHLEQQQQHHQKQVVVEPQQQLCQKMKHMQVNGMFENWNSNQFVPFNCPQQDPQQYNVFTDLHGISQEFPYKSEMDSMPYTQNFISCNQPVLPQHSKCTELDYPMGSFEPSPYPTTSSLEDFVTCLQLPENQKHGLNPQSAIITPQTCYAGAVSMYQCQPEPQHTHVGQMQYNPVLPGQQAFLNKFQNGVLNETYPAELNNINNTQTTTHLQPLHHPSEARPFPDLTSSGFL
Chain of Peroxisome proliferator-activated receptor gamma (Homo sapiens) (P37231 whole entry, looked up): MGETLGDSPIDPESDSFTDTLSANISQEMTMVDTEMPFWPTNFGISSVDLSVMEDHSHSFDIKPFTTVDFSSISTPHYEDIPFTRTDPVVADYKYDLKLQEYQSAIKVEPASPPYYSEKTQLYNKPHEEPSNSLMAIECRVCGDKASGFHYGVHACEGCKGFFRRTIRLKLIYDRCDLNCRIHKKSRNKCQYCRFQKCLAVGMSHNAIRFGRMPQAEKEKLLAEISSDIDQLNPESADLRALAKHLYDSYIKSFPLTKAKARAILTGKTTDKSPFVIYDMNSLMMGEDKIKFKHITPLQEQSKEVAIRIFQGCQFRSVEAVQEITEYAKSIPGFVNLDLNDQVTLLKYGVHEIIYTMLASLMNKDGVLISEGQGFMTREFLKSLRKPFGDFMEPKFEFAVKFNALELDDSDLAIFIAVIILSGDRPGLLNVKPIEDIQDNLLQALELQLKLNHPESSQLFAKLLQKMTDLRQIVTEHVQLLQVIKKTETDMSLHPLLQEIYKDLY

CO[C@@H]1[C@H](OC(=O)/C=C/C=C/C=C/C=C/C(=O)O)CC[C@]2(CO2)[C@H]1[C@@]1(C)O[C@@H]1CC=C(C)C
active: [6] 24.3 µM | [11] 1.95 µM
inactive: [1] | [2] | [3] | [4] | [5] | [7] | [8] | [9] | [10] | [12]

Nc1ccc(N)c2c1C(=O)c1ccccc1C2=O
active: [1] 17.2 µM | [2] 6.11 µM | [3] 21.7 µM
not listed: [6] | [11] | [18] | [19] | [20]
inactive: all other assays above

O=C(Nc1ccccc1)c1ccccc1O
active: [2] 21.7 µM | [6] 24.3 µM
not listed: [12] | [14] | [17] | [18] | [19] | [20]
inactive: all other assays above

COS(=O)(=O)C(F)(F)F
not listed: [9] | [10] | [12] | [13] | [14] | [16] | [17] | [20]
inactive: all other assays above

O=C(c1ccc(F)cc1)C1CCN(CCn2c(=S)[nH]c3ccccc3c2=O)CC1
active: [13] 19.6 µM
inactive: [1] | [2] | [3] | [20] | [5] | [7] | [11]

CC1=CC[C@H](C(C)C)C=C1
inactive: [1] | [2] | [3] | [4] | [5] | [7] | [8] | [13] | [9]
active: [6] 54.5 µM | [16] 49 µM

CCCCCCCCCOS(=O)(=O)O
not listed: [5] | [6] | [12] | [15] | [18] | [19] | [20]
inactive: all other assays above

CC(C)=CCC/C(C)=C/CC/C(C)=C/CO
active: [14] 38.9 µM
not listed: [6] | [8] | [11] | [13] | [15] | [18] | [19] | [20]
inactive: all other assays above

CCOC(=O)c1cccnc1
not listed: [8] | [10] | [12] | [17] | [18] | [19] | [20]
inactive: all other assays above

CCCCCCCN
not listed: [10] | [11] | [13] | [18] | [20]
inactive: all other assays above

CCCCc1nc2cccnc2n1Cc1ccc(-c2ccccc2-c2nnn[nH]2)cc1
active: [1] 54.5 µM | [4] 5.49 µM
inactive: [2] | [3] | [5] | [7] | [8] | [14] | [9] | [11] | [16] | [17]

CNCCCN1c2ccccc2CCc2ccccc21
active: [14] 26.6 µM | [9] 9.44 µM | [11] 18.8 µM
inactive: [1] | [2] | [3] | [5] | [8] | [13] | [19]

O=C(NCCO[N+](=O)[O-])c1cccnc1
not listed: [3] | [7] | [8] | [10] | [17] | [18] | [19]
inactive: all other assays above

C=CC(=O)OCCOc1ccccc1
active: [8] 19.5 µM
not listed: [4] | [10] | [11] | [13] | [15] | [18] | [19] | [20]
inactive: all other assays above

O=S(=O)(Oc1ccc(Cl)cc1)c1ccccc1
not listed: [3] | [10] | [11] | [12] | [15] | [16] | [20]
inactive: all other assays above

O=C(Nc1ccc(S(=O)(=O)N2CCOCC2)cc1)c1cc(Cl)ccc1NS(=O)(=O)c1ccc(Cl)s1
active: [9] 13.3 µM | [11] 6.68 µM
inactive: [1] | [2] | [3] | [8] | [10] | [19]

O=C1OC(CN2CCOCC2)CN1/N=C/c1ccc([N+](=O)[O-])o1 (stereo unspecified)
active: [6] 29.8 µM
not listed: [4] | [14] | [17] | [18] | [19] | [20]
inactive: all other assays above

CC(C)C[C@H]1C(=O)N2CCC[C@H]2[C@]2(O)O[C@](NC(=O)[C@@H]3C=C4c5cccc6[nH]c(Br)c(c56)C[C@H]4N(C)C3)(C(C)C)C(=O)N12
inactive: [1] | [2] | [5] | [7] | [8] | [13] | [11] | [16] | [17] | [12]
active: [3] 26.6 µM | [6] 4.13 µM

C=CC1CC2C=CC1C2 (stereo unspecified)
not listed: [3] | [9] | [10] | [11] | [18] | [19] | [20]
inactive: all other assays above

CCCCO
not listed: [4] | [6] | [7] | [10] | [15] | [19] | [20]
inactive: all other assays above

C=C(C)C(=O)OCCOCC
not listed: [3] | [12] | [17] | [18] | [19] | [20]
inactive: all other assays above

ClCCOCCOCCCl
not listed: [3] | [11] | [15] | [18] | [19]
inactive: all other assays above

NCCCN1CCOCC1
not listed: [3] | [6]
inactive: all other assays above

CCNc1cc(O)ccc1C
active: [2] 30.3 µM
not listed: [4] | [6] | [7] | [12] | [16] | [20]
inactive: all other assays above

CC/C=C\CCOC(=O)CC
inactive: [1] | [2] | [3] | [5] | [6] | [7] | [8] | [13] | [15] | [9] | [16]

CCOc1ccc(N)c([N+](=O)[O-])c1
not listed: [3] | [6] | [11] | [14] | [18] | [19]
inactive: all other assays above
